Consider three compounds from PubChem BioAssay (NCATS).

Records with an inconclusive call do not appear. Where a call stands in place of a potency, no number is given. The source made the active and inactive calls. Calls follow the shape of the dose curve; as a rule, active = well fitted inhibition curve with a large enough effect; inconclusive = small, poorly fitted or top-dose-only effect; inactive = no such curve, though single readings can be large or run the other way.

The nature of the assay: Primary qHTS for inhibitors of nuclear receptor binding SET domain protein 2 (NSD2) in an RCH-ACV wild type WT cells (2C) (AID 1645877). Also: nearly all actives have a fitted effect of over 70% in size. The following applies: RCH-ACV (leukaemia line) NSD2 WT (2C) viability, CellTiter-Glo, 72 h; series mostly up to 44.9 µM.
With `CC1(C)CC[C@]2(C(=O)O[C@@H]3O[C@H](CO)[C@@H](O)[C@H](O)[C@H]3O)CC[C@]3(C)C(=CCC4[C@@]5(C)C[C@H](O)[C@H](O[C@@H]6O[C@H](C(=O)O)[C@@H](O)[C@H](O)[C@H]6O)[C@@](C)(CO)C5CC[C@]43C)C2C1` (stereo partly drawn), the activity change, negative = cell killing is -7.01% [at 9.23 µM] (inactive).
Consider `CC(=O)/C=C/C1(O)C(C)=CC(=O)CC1(C)C` (stereo not drawn), for which the Potency entry is “inactive”.
Regarding `COc1cc([C@H]2OC[C@](O)(Cc3ccc(O[C@@H]4O[C@H](CO)[C@@H](O)[C@H](O)[C@H]4O)c(OC)c3)[C@@H]2CO)ccc1O`, the Potency result is “inactive”.
